Screening data deposited in PubChem BioAssay by National Center for Advancing Translational Sciences (NCATS).
IL-1B inflam inh = qHTS for Inhibitors of Inflammasome Signaling: IL-1-beta AlphaLISA Primary Screen. THP-1 LPS/ATP IL-1B secretion, AlphaLISA, 16 h; stronger effect = lower value. activity change, % at 57.5 µM. actives 4.7% (n = 360,000). AID 743279, 2014; in the data active = activity change below about -50%; inconclusive = mostly about -30% to -49%
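THP-1 cells pretreated 1 hr with compounds (up to 57.5 uM final), then stimulated with LPS (250 ng/mL final) plus ATP (1.25 mM final); secreted IL-1B measured by AlphaLISA after 16 hr, decreased signal indicating inhibition.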
ELG1 repair inh = qHTS screen for small molecules that inhibit ELG1-dependent DNA repair in human embryonic kidney (HEK293T) cells expressing luciferase-tagged ELG1; AID 504467, 2011; HEK293T ELG1-luciferase reporter, luminescence, 16 h; DNA damage induced by 5-fluorouridine; Potency, µM (highest dose often 46.1 µM), usual class: inhibitors; actives 2.3% (n = 330,000); note: nearly all actives have a fitted effect of over 55% in size
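Step one: seed 2,000 cells per well. Step two: pin-transfer compound or DMSO alongside 5-fluorouridine. Step three: incubate 16 hr, 37 °C, 5% CO2. Step four: add ONE-Glo, wait 30 min, read luminescence.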
DT40 TDP1 no CPT = qHTS for Inhibitors of human tyrosyl-DNA phosphodiesterase 1 (TDP1): qHTS in cells in absence of CPT. DT40 Tdp1-/- hTDP1 cells, no CPT, ATP luminescence, 48 h. Potency, µM (top dose mostly 46.2 µM), actives largely listed as inhibitors. actives 15% (n = 420,000). AID 686978, 2013; note: nearly all actives have a fitted effect of over 55% in size
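Stably hTDP1-transfected Tdp1-null chicken DT40 cells were treated with library compounds minus camptothecin and grown for at least 48 hr at 37 °C, after which cellular ATP was quantified by luminescence.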
Giardia kill = Small Molecules that selectively kill Giardia lamblia: qHTS; activity change, % at 7.66 µM, hits read low; actives 0.15% (n = 340,000); AID 540267, 2011; Giardia lamblia trophozoite viability; in the data active = activity change below about -80%; inconclusive = between about -30% and that limit;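 note: parasites exposed to compound for two days anaerobically before the ATP read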
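Anaerobic 48 hrs incubation at 37 deg C of 100 trophozoites/well with test compounds; ATPLite 1-Step luminescence, 15-30 min RT, reports cellular ATP as viability.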
TDP1 inh = qHTS Assay for Inhibitors of Tyrosyl-DNA Phosphodiesterase (TDP1); Tyrosyl-DNA phosphodiesterase 1 (Homo sapiens), Q9NUW8; recombinant TDP1, AlphaScreen DNA substrate cleavage; Potency, µM (highest dose often 130 µM), actives largely listed as inhibitors; actives 0.28% (n = 350,000); note: nearly all actives have a fitted effect of over 40% in size
Target sequence (Q9NUW8 whole entry, looked up): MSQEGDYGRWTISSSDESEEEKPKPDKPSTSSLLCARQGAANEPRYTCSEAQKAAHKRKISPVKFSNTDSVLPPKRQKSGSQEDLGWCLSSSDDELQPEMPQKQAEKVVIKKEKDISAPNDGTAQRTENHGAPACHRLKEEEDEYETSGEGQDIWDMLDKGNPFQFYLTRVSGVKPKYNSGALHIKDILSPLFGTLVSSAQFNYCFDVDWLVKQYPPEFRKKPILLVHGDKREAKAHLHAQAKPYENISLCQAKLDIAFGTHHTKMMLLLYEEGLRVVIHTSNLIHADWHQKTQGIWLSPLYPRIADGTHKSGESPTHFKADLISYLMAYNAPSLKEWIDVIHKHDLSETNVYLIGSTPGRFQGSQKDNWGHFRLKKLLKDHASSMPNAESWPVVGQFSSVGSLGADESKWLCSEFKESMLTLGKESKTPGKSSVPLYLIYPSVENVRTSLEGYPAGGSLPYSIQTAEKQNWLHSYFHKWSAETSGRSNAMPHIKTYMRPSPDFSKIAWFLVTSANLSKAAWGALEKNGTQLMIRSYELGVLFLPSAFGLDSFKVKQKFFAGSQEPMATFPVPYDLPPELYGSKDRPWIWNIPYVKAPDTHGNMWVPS
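E. coli-derived human Tdp1, 1 nM final. Cpd preinc 15 min RT; substrate 15 nM final, 5 min RT; AS bead mix 10 ug/ml final, 10 min RT. Signal loss = tyrosine-FITC cleavage. No-enzyme wells = max signal.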
DT40 TDP1 CPT = qHTS for Inhibitors of human tyrosyl-DNA phosphodiesterase 1 (TDP1): qHTS in cells in presence of CPT; chicken DT40 Tdp1-/-;hTDP1 cells + 20 nM CPT, ATP luminescence, 48 h; Potency, µM (titrated, usually from 46.2 µM), most hits filed as inhibitors; actives 12% (n = 420,000); AID 686979, 2013; note: nearly all actives have a fitted effect of over 55% in size
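Cell growth measured by CellTiter-Glo luminescence after a minimum 48 h, 37 C compound exposure with 20 nM CPT in Tdp1-knockout DT40 cells stably expressing hTDP1, seeded 400/well; qHTS titration format.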
Large screens that a line does not name were inactive. A selection: hits, their analogues and other compounds. The true share with any hit is near 19%. Unless noted, calls come from the whole dose curve; as a rule, active = well fitted curve in the direction sought with a large enough effect; inconclusive = small, poorly fitted or top-dose-only effect, or another doubt; inactive = no such curve, though single readings can be large; an effect the other way counts as inactive or inconclusive.

CCc1ccccc1NC(=O)CSc1nc2n[nH]c(C)c2c(=N)n1-c1cccc(OC)c1	ELG1 repair inh inconclusive, DT40 TDP1 no CPT 23µM, DT40 TDP1 CPT 16µM
O=C(c1cc(S(=O)(=O)N2CCC3(CC2)OCCO3)ccc1F)N1CCCCC1	IL-1B inflam inh -60
O=C(O)c1ccc(Cl)c(S(=O)(=O)Nc2ccc(OCc3ccccc3)cc2)c1	ELG1 repair inh inconclusive, DT40 TDP1 no CPT inconclusive (no result: TDP1 inh)
CCC(=O)NC(c1ccc([N+](=O)[O-])cc1)c1c(O)ccc2ccccc12 (stereo unspecified)	IL-1B inflam inh inconclusive, DT40 TDP1 no CPT inconclusive, DT40 TDP1 CPT 20µM
N#Cc1c(NC(=O)/C=C/c2ccco2)sc2c1CCCC2	ELG1 repair inh inconclusive, DT40 TDP1 no CPT 0.41µM, DT40 TDP1 CPT 0.23µM
Cc1cc(C(=O)Nc2ccncc2)c2ccccc2n1	ELG1 repair inh 23µM
O=C(COc1coc(CN2CCN(c3ccccc3F)CC2)cc1=O)NCC1CCCO1 (stereo unspecified)	none
CCC1(c2ccc(O)cc2)NC(=O)NC1=O (stereo unspecified)	none (no result: IL-1B inflam inh, ELG1 repair inh, DT40 TDP1 no CPT, Giardia kill, DT40 TDP1 CPT)
Cn1ccnc1/C(=N\NC(=O)c1ccccc1)c1cccc([N+](=O)[O-])c1	IL-1B inflam inh -51, DT40 TDP1 no CPT inconclusive
O=C(Nc1ccc(Cl)c(S(=O)(=O)N2CCOCC2)c1)c1cn2ccccc2n1	DT40 TDP1 no CPT inconclusive
CCOc1ccc(NC(=O)CSc2nc3ccsc3c(=O)n2C(C)CC)cc1 (stereo unspecified)	DT40 TDP1 no CPT 10µM, DT40 TDP1 CPT inconclusive (no result: IL-1B inflam inh, ELG1 repair inh, Giardia kill)
COCCN(CCOC)c1nc(C)nc2c1nc(-c1ccccc1)n2CCN1CCCC1	none (no result: IL-1B inflam inh, ELG1 repair inh, DT40 TDP1 no CPT, Giardia kill, DT40 TDP1 CPT)
O=C(COC(=O)c1ccccc1F)Nc1ccc(S(=O)(=O)N2CCOCC2)cc1	none
CCOC(=O)N1CCC(NC(=O)C2CCN(C(=O)N3CC(C)Oc4ccc(C)cc43)CC2)CC1 (stereo unspecified)	none (no result: ELG1 repair inh)
CCC(=O)NCCNc1ccc([N+](=O)[O-])cn1	none (no result: IL-1B inflam inh, DT40 TDP1 no CPT, Giardia kill, DT40 TDP1 CPT)
CS(=O)(=O)c1ccc(C(=O)OCC(=O)NC(=O)C2COc3ccccc3O2)cc1[N+](=O)[O-] (stereo unspecified)	IL-1B inflam inh -59, ELG1 repair inh inconclusive, DT40 TDP1 no CPT 18µM, DT40 TDP1 CPT 16µM
Cc1onc(-c2ccccc2)c1C(=O)NC(=S)Nc1sc2c(c1C#N)CCC(C)C2 (stereo unspecified)	ELG1 repair inh inconclusive, DT40 TDP1 no CPT inconclusive, DT40 TDP1 CPT inconclusive
CC1CC(=O)N(CC(=O)Nc2ccc(F)cc2F)c2ccccc2S1 (stereo unspecified)	none (no result: IL-1B inflam inh, ELG1 repair inh, DT40 TDP1 no CPT, Giardia kill, DT40 TDP1 CPT)
O=S(=O)(Nc1ccc(C(O)(C(F)(F)F)C(F)(F)F)cc1)c1cccc2cccnc12	DT40 TDP1 no CPT 23.1µM, DT40 TDP1 CPT 16.4µM (no result: ELG1 repair inh, Giardia kill, TDP1 inh)
Cc1ccc(-n2nc(C(=O)Nc3ccc(C)c(F)c3)c(=O)n(C)c2=O)cc1	none (no result: IL-1B inflam inh, ELG1 repair inh, Giardia kill)
O=C(CCNc1ccc(Br)cc1)c1cccc([N+](=O)[O-])c1	DT40 TDP1 no CPT 18.4µM, DT40 TDP1 CPT 14.6µM
C=C1/C=C(\C)C(C)(O)CC(O)CC(=O)C(O)C(O)C(C)CC(C)OC(=O)/C(C)=C/CC/C=C/C(OC)C(O)CC(C)C1 (stereo unspecified)	IL-1B inflam inh -53, ELG1 repair inh 15µM, DT40 TDP1 no CPT inconclusive, DT40 TDP1 CPT inconclusive
Cc1ccc(C(=O)C2CCN(CC(=O)N3CCN(c4ccc(F)cc4)CC3)CC2)cc1	IL-1B inflam inh -55, ELG1 repair inh inconclusive, DT40 TDP1 no CPT 18µM, DT40 TDP1 CPT inconclusive
O=C(Nc1cccc(Cl)c1)c1ccc(F)c(S(=O)(=O)N2CCC3(CC2)OCCO3)c1	DT40 TDP1 no CPT 13µM, DT40 TDP1 CPT 15µM (no result: IL-1B inflam inh, ELG1 repair inh, Giardia kill)
